In PubChem BioAssay (NCI):
Compounds without any hit were thinned out: in the full panel of roughly 79,000, 15% have a hit. Values without a mark were called inactive. Calls of active or inactive are those of the source. Cut-off read from the data, not from the text of the source: active = growth inhibition above about 70%; inactive = the rest.

Columns and labels:
[1] = NCI Yeast Anticancer Drug Screen. Data for the rad52 strain (AID 147);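 note: 0% = growth of vehicle-treated control cultures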; conditions: S. cerevisiae rad52 mutant growth inhibition, hits give high values
Procedure, shortened: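 DNA repair-defective yeast; compound exposure; growth scored against vehicle controls.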

[2] = NCI Yeast Anticancer Drug Screen. Data for the wt1 strain (AID 149);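 note: 0% = growth of vehicle-treated wt1 cultures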; conditions: S. cerevisiae wt1 strain (SPY 50644) growth inhibition, hits give high values
Procedure, shortened: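 Growth inhibition read against vehicle controls after compound exposure of the wt1 yeast strain.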

[3] = NCI Yeast Anticancer Drug Screen. Data for the rad50EPP+ strain (AID 151);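 note: 0% = growth of vehicle-treated control cultures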; conditions: S. cerevisiae rad50 mutant strain, hits give high values
Procedure, shortened: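 rad50EPP+ yeast treated with test compounds. Readout: growth vs vehicle control.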

[4] = NCI Yeast Anticancer Drug Screen. Data for the mgt1 strain (AID 153); conditions: S. cerevisiae mgt1 mutant growth inhibition, hits give high values
Procedure, shortened: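 Growth inhibition relative to vehicle controls was scored for the mgt1 yeast strain after compound exposure.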

[5] = NCI Yeast Anticancer Drug Screen. Data for the rad50 strain (AID 155);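 note: 0% = growth of vehicle-only cultures of the same strain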; conditions: S. cerevisiae rad50 strain growth inhibition, hits give high values
Procedure, shortened: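 Readout: growth inhibition relative to vehicle-treated cultures. Compound exposure was carried out in a genetically defined yeast strain deficient in DNA damage repair.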

[6] = NCI Yeast Anticancer Drug Screen. Data for the mec2-1 strain (AID 157); conditions: S. cerevisiae mec2-1 strain, hits give high values
Procedure, shortened: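 Growth inhibition is read against vehicle-treated controls after compound exposure of the mec2-1 yeast strain, which is defective in DNA damage repair or cell cycle control.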

[7] = NCI Yeast Anticancer Drug Screen. Data for the rad14 strain (AID 159);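 note: 0% = growth of vehicle-treated control cultures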; conditions: S. cerevisiae rad14 strain growth inhibition, hits give high values
Procedure, shortened: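 Growth inhibition vs vehicle controls; genetically altered yeast strain (DNA damage repair defect) treated with test compounds.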

[8] = NCI Yeast Anticancer Drug Screen. Data for the sgs1 mgt1 strain (AID 161);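 note: 0% = growth of cultures given vehicle only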; conditions: S. cerevisiae sgs1 mgt1 strain, hits give high values
Procedure, shortened: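 Percent growth inhibition was derived by comparing compound-exposed mutant yeast with vehicle-exposed cultures. The strain carries alterations in DNA damage repair.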

[9] = NCI Yeast Anticancer Drug Screen. Data for the CLN2oe strain (AID 163);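 note: 0% = growth of vehicle-only control cultures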; conditions: S. cerevisiae CLN2oe strain, hits give high values
Procedure, shortened: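 Compound-treated yeast; growth vs vehicle ctrl = % inhibition. Genetically altered strain (cell-cycle control).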

[10] = NCI Yeast Anticancer Drug Screen. Data for the cln2 rad14 strain (AID 165);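 note: 0% = growth equal to vehicle treated cultures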; conditions: S. cerevisiae cln2 rad14 strain, hits give high values
Procedure, shortened: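 Growth inhibition, relative to vehicle-treated controls, is the read-out. The test organism is a yeast strain with defined genetic alterations, cln2 rad14.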

[11] = NCI Yeast Anticancer Drug Screen. Data for the bub3 strain (AID 167); conditions: S. cerevisiae bub3 mutant strain, hits give high values
Procedure, shortened: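 Readout: yeast growth inhibition, expressed relative to vehicle-only wells. The test organism is a mutant strain from a panel with lesions in DNA repair or checkpoint genes.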

[12] = NCI Yeast Anticancer Drug Screen. Data for the wt2 strain (AID 169);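 note: 0% = growth of vehicle-treated yeast cultures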; conditions: S. cerevisiae wt2 strain growth inhibition, hits give high values
Procedure, shortened: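 Compound exposure of yeast; growth compared with vehicle controls; inhibition reported.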

[13] = NCI Yeast Anticancer Drug Screen. Data for the mlh1 strain (AID 171);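 note: 0% = growth of vehicle-treated control cultures of the same strain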; conditions: S. cerevisiae mlh1 strain growth inhibition, hits give high values
Procedure, shortened: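 Compounds are applied to a genetically altered yeast strain, and its growth is compared with that of vehicle-treated cultures to give percent inhibition.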

[14] = NCI Yeast Anticancer Drug Screen. Data for the sgs1 strain (AID 173);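 note: 0% = growth of vehicle-only control cultures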; conditions: S. cerevisiae sgs1 mutant, hits give high values
Procedure, shortened: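 Compounds applied to genetically altered yeast; growth compared with vehicle-treated cultures to give % inhibition.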

[15] = NCI Yeast Anticancer Drug Screen. Data for the mlh1 rad18 strain (AID 175); conditions: S. cerevisiae mlh1 rad18 strain growth inhibition, hits give high values
Procedure, shortened: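 Cells of a genetically altered yeast strain, deficient in DNA damage repair, were treated with compound. Their growth was then compared with that of vehicle-treated cultures to give inhibition.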

[16] = NCI Yeast Anticancer Drug Screen. Data for the rad18 strain (AID 177); conditions: S. cerevisiae rad18 mutant growth inhibition, hits give high values
Procedure, shortened: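 Compounds are applied to a repair-deficient yeast strain, and growth is compared with that of vehicle-treated cultures to give percent inhibition.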

[17] = at 5.0 µM (retest, dose inferred, filed as 0.5)
[18] = at 50.0 µM (retest, dose inferred, filed as 5.0)

Which results are given for COc1ccc(C(=O)c2ccccc2C(=O)c2ccccc2OC)cc1?
growth inhibition ([1]; at 1.2 µM): -1%; growth inhibition ([1]; at 3.7 µM): -2%; growth inhibition ([1]; at 11.0 µM): 1%; growth inhibition ([1]; at 33.0 µM): 6%; growth inhibition ([1]; at 100.0 µM): 14%; growth inhibition ([2]; at 1.2 µM): -2%; growth inhibition ([2]; at 3.7 µM): 1%; growth inhibition ([2]; at 11.0 µM): -6%; growth inhibition ([2]; at 33.0 µM): -7%; growth inhibition ([2]; at 100.0 µM): -4%; growth inhibition ([3]; at 1.2 µM): 5%; growth inhibition ([3]; at 3.7 µM): 9%; growth inhibition ([3]; at 11.0 µM): 11%; growth inhibition ([3]; at 33.0 µM): 15%; growth inhibition ([3]; at 100.0 µM): 13%; growth inhibition ([4]; at 1.2 µM): -1%; growth inhibition ([4]; at 3.7 µM): -1%; growth inhibition ([4]; at 11.0 µM): -2%; growth inhibition ([4]; at 33.0 µM): -1%; growth inhibition ([4]; at 100.0 µM): 7%; growth inhibition ([5]; at 1.2 µM): -1%; growth inhibition ([5]; at 3.7 µM): 1%; growth inhibition [5, 17]: 7%; growth inhibition ([5]; at 11.0 µM): -1%; growth inhibition ([5]; at 33.0 µM): 4%; growth inhibition [5, 18]: 46%; growth inhibition ([5]; at 50.0 µM): 12.8%; growth inhibition ([5]; at 100.0 µM): 10%; growth inhibition ([6]; at 1.2 µM): -2%; growth inhibition ([6]; at 3.7 µM): 1%; growth inhibition [6, 17]: -10%; growth inhibition ([6]; at 11.0 µM): 1%; growth inhibition ([6]; at 33.0 µM): 7%; growth inhibition [6, 18]: 16%; growth inhibition ([6]; at 50.0 µM): 10.1%; growth inhibition ([6]; at 100.0 µM): 11%; growth inhibition ([7]; at 1.2 µM): -3%; growth inhibition ([7]; at 3.7 µM): -5%; growth inhibition ([7]; at 11.0 µM): -5%; growth inhibition ([7]; at 33.0 µM): -1%; growth inhibition ([7]; at 100.0 µM): 8%; growth inhibition [8, 17]: 17%; growth inhibition [8, 18]: 55%; growth inhibition ([8]; at 50.0 µM): 15.4%; growth inhibition ([9]; at 1.2 µM): 2%; growth inhibition ([9]; at 3.7 µM): -15%; growth inhibition ([9]; at 11.0 µM): 0%; growth inhibition ([9]; at 33.0 µM): 7%; growth inhibition ([9]; at 100.0 µM): 24%; growth inhibition [10, 17]: 9%; growth inhibition [10, 18]: 35%; growth inhibition ([10]; at 50.0 µM): 13.7%; growth inhibition ([11]; at 1.2 µM): -1%; growth inhibition ([11]; at 3.7 µM): 3%; growth inhibition [11, 17]: 16%; growth inhibition ([11]; at 11.0 µM): 7%; growth inhibition ([11]; at 33.0 µM): 27%; growth inhibition [11, 18]: 79% (active); growth inhibition ([11]; at 50.0 µM): 39.5%; growth inhibition ([11]; at 100.0 µM): 43%; growth inhibition ([12]; at 1.2 µM): -1%; growth inhibition ([12]; at 3.7 µM): -2%; growth inhibition ([12]; at 11.0 µM): -5%; growth inhibition ([12]; at 33.0 µM): -2%; growth inhibition ([12]; at 100.0 µM): 1%; growth inhibition ([13]; at 1.2 µM): 1%; growth inhibition ([13]; at 3.7 µM): -2%; growth inhibition ([13]; at 11.0 µM): -1%; growth inhibition ([13]; at 33.0 µM): 4%; growth inhibition ([13]; at 100.0 µM): 15%; growth inhibition ([14]; at 1.2 µM): -1%; growth inhibition ([14]; at 3.7 µM): -2%; growth inhibition ([14]; at 11.0 µM): 0%; growth inhibition ([14]; at 33.0 µM): 9%; growth inhibition ([14]; at 100.0 µM): 15%; growth inhibition [15, 17]: 30%; growth inhibition [15, 18]: 68%; growth inhibition ([15]; at 50.0 µM): 20.7%; growth inhibition ([16]; at 1.2 µM): -1%; growth inhibition ([16]; at 3.7 µM): -5%; growth inhibition ([16]; at 11.0 µM): -4%; growth inhibition ([16]; at 33.0 µM): 3%; growth inhibition ([16]; at 100.0 µM): 12%
